The results in this text go back to article PMC4336329 (PLoS ONE, 2015).

Structures are written as SMILES. Out of some 310,000 compounds screened, about 14,000 (4.5%) showed an effect of 50% or more. The effect is printed as a negative number. Only a selection was taken, and strong results are over-represented in it overall.
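Note: peak tail current of the secondary pulse compared with the same well before compound.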

human ether-à-go-go-related gene (hERG) potassium channel, sequence (Q12809 whole entry, looked up): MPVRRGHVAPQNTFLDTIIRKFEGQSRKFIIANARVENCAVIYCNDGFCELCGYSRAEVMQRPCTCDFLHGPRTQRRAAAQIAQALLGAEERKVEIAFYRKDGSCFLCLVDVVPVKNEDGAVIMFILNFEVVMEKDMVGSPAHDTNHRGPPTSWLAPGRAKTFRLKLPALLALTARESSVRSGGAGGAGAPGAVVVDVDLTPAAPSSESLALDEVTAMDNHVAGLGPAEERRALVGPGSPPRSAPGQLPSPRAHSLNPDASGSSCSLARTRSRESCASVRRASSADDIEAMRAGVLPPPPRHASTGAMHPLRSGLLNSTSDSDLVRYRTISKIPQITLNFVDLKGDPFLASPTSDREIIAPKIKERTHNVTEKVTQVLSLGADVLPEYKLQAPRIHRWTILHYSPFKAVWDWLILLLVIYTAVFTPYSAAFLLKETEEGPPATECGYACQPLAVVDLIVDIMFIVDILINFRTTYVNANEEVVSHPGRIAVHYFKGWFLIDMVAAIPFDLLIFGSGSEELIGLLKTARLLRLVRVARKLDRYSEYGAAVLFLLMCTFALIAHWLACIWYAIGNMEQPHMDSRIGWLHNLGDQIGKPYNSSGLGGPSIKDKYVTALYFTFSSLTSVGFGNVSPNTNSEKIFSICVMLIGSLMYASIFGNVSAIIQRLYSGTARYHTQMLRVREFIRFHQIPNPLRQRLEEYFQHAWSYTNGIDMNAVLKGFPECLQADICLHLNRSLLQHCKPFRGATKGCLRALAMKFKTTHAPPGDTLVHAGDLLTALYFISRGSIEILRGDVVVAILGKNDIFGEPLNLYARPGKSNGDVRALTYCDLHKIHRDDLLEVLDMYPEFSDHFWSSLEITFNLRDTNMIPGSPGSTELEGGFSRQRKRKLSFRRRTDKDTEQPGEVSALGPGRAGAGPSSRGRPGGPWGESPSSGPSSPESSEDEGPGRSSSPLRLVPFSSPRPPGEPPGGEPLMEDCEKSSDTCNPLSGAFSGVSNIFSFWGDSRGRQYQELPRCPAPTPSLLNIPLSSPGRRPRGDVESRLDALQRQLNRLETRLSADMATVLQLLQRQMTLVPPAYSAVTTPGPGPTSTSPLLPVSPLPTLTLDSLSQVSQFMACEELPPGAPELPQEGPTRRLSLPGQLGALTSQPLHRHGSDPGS

This assay has as its target human ether-à-go-go-related gene (hERG) potassium channel (human, UniProt Q12809). The experiment in a line: primary screen, population patch clamp on CHO cells stably expressing hERG; higher = less effect of the substance.
For `CCOc1ncccc1C(=O)NNC(=O)c1ccc(NS(=O)(=O)c2cccs2)cc1`, the “hERG current change (%, negative = inhibition) at 10uM” value is on record as 13%.

Consider `CCOc1ccc(S(=O)(=O)N2CCOCC2)cc1NC(=O)CSC(=S)N1CCCC1`, for which the “hERG current change (%, negative = inhibition) at 10uM” value is -63%. In the case of `COc1ccc(S(=O)(=O)N2CCCCC2)cc1NC(=O)CCCOc1ccccc1`, the “hERG current change (%, negative = inhibition) at 10uM” value is given as -9.13%.

For the compound `O=[N+]([O-])c1ccc(SCCc2ccncc2)cc1`, the “hERG current change (%, negative = inhibition) at 10uM” value is -63.7%. As for `COc1ccc(NC2CCCN(C(=O)c3oc(C)cc3C)C2)cc1OC` (stereo not shown), the “hERG current change (%, negative = inhibition) at 10uM” value was 16.2%. With `O=C(CCNc1cc(Cl)cc(Cl)c1)c1ccco1`, the “hERG current change (%, negative = inhibition) at 10uM” value is reported as -4.77%.

Consider `CN(c1ccccc1)S(=O)(=O)c1cccc(NC(=O)COC(=O)C2CCCCC2)c1`, for which the “hERG current change (%, negative = inhibition) at 10uM” value is reported as 13.7%.

On to `CC(C)Cn1c(=O)c2c(nc3n2CCCN3Cc2ccccc2)n(C)c1=O`, for which the “hERG current change (%, negative = inhibition) at 10uM” value is on record as -50%.

Consider `CC(NC(=S)NC1CCCCC1)C(c1cccs1)N1CCOCC1` (stereo not shown), for which the “hERG current change (%, negative = inhibition) at 10uM” value was -0.732%. With `Cc1cc(C(=O)OCC(=O)Nc2cccc(S(N)(=O)=O)c2)c2ccccc2n1`, the “hERG current change (%, negative = inhibition) at 10uM” value turned out to be -4.62%.

As to `O=C(Cc1ccc(S(=O)(=O)N2CCOCC2)s1)N1CCN(S(=O)(=O)c2cccc([N+](=O)[O-])c2)CC1`, the “hERG current change (%, negative = inhibition) at 10uM” value is given as -27.1%. As to `Cc1cc(C(=O)Nc2nnc(C3CCCCC3)s2)cs1`, the “hERG current change (%, negative = inhibition) at 10uM” value is listed as -5.46%.

On to `CCNC(=O)/C(=C/c1cccc([N+](=O)[O-])c1)NC(=O)c1ccc(C)cc1`, for which the “hERG current change (%, negative = inhibition) at 10uM” value was -58.1%. `CCCC(=O)N1CCN(Cc2ccc3c(c2)OCO3)CC1`: the “hERG current change (%, negative = inhibition) at 10uM” value is on record as -3.83%. For `O=C(NCc1ccccc1OC(F)(F)F)C1CCC(=O)N(Cc2cccc(F)c2)C1` (stereo not shown), the “hERG current change (%, negative = inhibition) at 10uM” value is on record as -12.4%. Regarding `NC(=O)c1nsc(C(=O)N(Cc2cccnc2)C(C(=O)NCc2ccc(F)cc2)c2ccc(O)cc2)c1N` (stereo not shown), the “hERG current change (%, negative = inhibition) at 10uM” value is -1.96%. For the compound `COc1ccc2sc(N(CCCN(C)C)C(=O)c3ccc(S(=O)(=O)N4CCCC4)cc3)nc2c1.Cl`, the “hERG current change (%, negative = inhibition) at 10uM” value was found to be -43.9%. To `CCOC(=O)C1CCN(C(=O)COC(=O)CSc2ccc([N+](=O)[O-])cc2)CC1` belongs -39.5%. To `N#Cc1cc(Nc2c(N)nc[nH]c2=O)c([N+](=O)[O-])cc1C#N` belongs 8.95%; to `CCN(CC(=O)NCc1ccc(Cl)cc1)C(=O)CSc1cc(C)ccc1C`, -47.5%; to `CN(C)S(=O)(=O)c1ccc(Cl)c(NC(=O)CN2CCCC2)c1`, 11.5%. Take `COc1ccc(C(=O)N/C(=C\c2cccs2)C(=O)N2CCN(C)CC2)cc1OC`: the “hERG current change (%, negative = inhibition) at 10uM” value is on record as -56.4%.

For the compound `CN(C)CCN(C(=O)c1ccc2ccccc2c1)c1nc2c(F)cc(F)cc2s1.Cl`, the “hERG current change (%, negative = inhibition) at 10uM” value is recorded as 3.41%. With `O=C(O)C1CC(=O)N(CCc2ccccc2)C1` (stereo not shown), the “hERG current change (%, negative = inhibition) at 10uM” value is 6.79%. For the compound `COc1ccc(OC)c(NC(=O)C2C3CC4OC(=O)C2C4C3)c1` (stereo not shown), the “hERG current change (%, negative = inhibition) at 10uM” value stood at 11.2%.

`O=C(c1ccc(F)cc1)C1CCN(Cc2cn[nH]c2-c2ccccc2)CC1`: the “hERG current change (%, negative = inhibition) at 10uM” value is on record as -78.8%. Consider `Cn1c(=O)c2sccc2n2c(CCCC(=O)NCc3ccco3)nnc12`, for which the “hERG current change (%, negative = inhibition) at 10uM” value is listed as -1.92%. Take `O=C(NC(=S)NCC1CCCO1)c1cccc([N+](=O)[O-])c1` (stereo not shown): the “hERG current change (%, negative = inhibition) at 10uM” value was 2.05%. To `C/C(=N\NC(=O)c1ccc(CN2CCOCC2)cc1)c1ccc([N+](=O)[O-])cc1` belongs -7.18%; to `CCCOc1ccc(OCCN2CCCC(C)C2)cc1.O=C(O)C(=O)O` (stereo not shown), -52.2%; to `COc1ccc(CCC(C)Nc2ccc(F)cc2)cc1` (stereo not shown), -3.78%. On to `CSc1cccc(NC(=O)N2CCN(C)CC2)c1`, for which the “hERG current change (%, negative = inhibition) at 10uM” value is on record as -31.1%.

Turning to `Cc1ccc(-c2ccc(/C=N/N3C(=O)C4C5C=CC(C6CC56)C4C3=O)o2)c([N+](=O)[O-])c1` (stereo not shown), the “hERG current change (%, negative = inhibition) at 10uM” value is recorded as -12.5%.

With `Cn1cccc1C(=O)NC(=O)COC(=O)CCNS(=O)(=O)c1cccc(C(F)(F)F)c1`, the “hERG current change (%, negative = inhibition) at 10uM” value is reported as -52.4%. Turning to `CCCCn1c(N)c(N(CCOC)C(=O)c2c(CC)noc2C)c(=O)[nH]c1=O`, the “hERG current change (%, negative = inhibition) at 10uM” value was 19.9%.

For the compound `Cn1c(=O)c2c(nc(OCc3cccnc3)n2Cc2ccccc2)n(C)c1=O`, the “hERG current change (%, negative = inhibition) at 10uM” value amounted to -32.8%. Regarding `CCC1CCCCN1C(=O)COC(=O)CN(C)S(=O)(=O)c1ccc(NC(C)=O)cc1` (stereo not shown), the “hERG current change (%, negative = inhibition) at 10uM” value worked out at 7.22%. To `CCOC(=O)c1cnc2cc(C)nn2c1-c1ccccc1` belongs 3.92%; to `CC(C)N(Cc1nnc(-c2ccc(Cl)cc2)o1)C(=O)C1=COCCO1`, -19.9%; to `O=S(=O)(c1cccc(Br)c1)N1CCN(C(=S)NCC2CCCO2)CC1` (stereo not shown), 11.6%.

As for `Cc1c(C)n(C)c2ccc(C(=O)N3CCN(c4ccccc4)CC3)cc12`, the “hERG current change (%, negative = inhibition) at 10uM” value is on record as -5.05%. The value for `CN(CC1CCCN(CCc2ccccc2F)C1)C(=O)c1ccoc1` (stereo not shown) was -66.7%; that for `O=Cc1cn(CCC(=O)O)nc1-c1cc2ccccc2o1` was -5.41%. To `COc1ccc(S(=O)(=O)Nc2c(NC3CCCCC3)c3ccccc3oc2=O)cc1OC` belongs -6.99%. For the compound `Cc1ccc(NC(=S)NC2CCCC2)cc1`, the “hERG current change (%, negative = inhibition) at 10uM” value is recorded as 4.64%. On to `COC(=O)c1c(NC(=O)c2ccco2)sc(C)c1C`, for which the “hERG current change (%, negative = inhibition) at 10uM” value was found to be 18.1%.
